# D2 PAM-1: positively modulates the human D2 dopamine receptor allosterically. P14416. potentiation, % at 10 µM. actives 0.34% (n = 340,000). HEK293 T-REx D2, calcium flux, EC20 dopamine potentiation;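 active means potentiation over 3 SD above the plate norm, cut at about 30% in these data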; further: 0% is about no effect
# Target sequence (P14416 whole entry, looked up): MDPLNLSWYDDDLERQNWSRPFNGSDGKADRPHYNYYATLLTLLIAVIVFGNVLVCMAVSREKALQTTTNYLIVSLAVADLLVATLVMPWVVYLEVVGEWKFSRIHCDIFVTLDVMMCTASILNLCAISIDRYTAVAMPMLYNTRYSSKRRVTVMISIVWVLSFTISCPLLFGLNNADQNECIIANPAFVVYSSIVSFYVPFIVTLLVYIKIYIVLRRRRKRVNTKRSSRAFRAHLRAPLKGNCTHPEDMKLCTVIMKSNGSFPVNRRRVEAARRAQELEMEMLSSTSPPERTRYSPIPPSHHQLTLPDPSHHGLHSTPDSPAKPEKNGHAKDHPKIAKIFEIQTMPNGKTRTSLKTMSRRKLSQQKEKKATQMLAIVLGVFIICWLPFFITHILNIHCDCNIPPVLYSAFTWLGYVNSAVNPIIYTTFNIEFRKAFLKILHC
#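 Cells plated with tetracycline inducer and held overnight at 30 C; calcium dye loaded 30–90 min at room temperature; baseline taken, compound added and read 180 s; EC20 dopamine then added and read 180 s.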
# D2 ag-1: agonists of human D2 dopamine receptor (beta-arrestin) | actives 0.084% (n = 360,000) | AID 624465 | activation, % (test concentration not listed) | DiscoveRx PathHunter D2 beta-arrestin, luminescence, 90 min; 100% = 57 uM dopamine signal; in the data active means activation above about 40%; inconclusive means between about 15% and that limit
#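 DiscoveRx PathHunter D2 beta-arrestin cells (2,100/well) attached overnight, then compound-stimulated 90 min at 37 C in HBSS/10 mM HEPES/0.1% Tween-20 buffer; beta-galactosidase complementation read by luminescence after 1 h at ambient temperature. Dopamine 57 uM final (EC100) as control.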
# D2 antag: antagonists of human D2 dopamine receptor. P14416. HEK293 TREx D2 cells, calcium flux, dopamine EC80. inhibition, % at 10 µM. actives 2% (n = 340,000); in the data active means inhibition above about 30%; inactive means below that, where a call was filed; further: 0% is about no effect
#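 HEK293 T-REx D2 cells, tet-induced, calcium dye no-wash. Cpd pintool add, 180 s kinetic, then EC80 DA, 180 s kinetic. Ca flux read.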
# D2 ag-2: agonists of human D2 dopamine receptor; P14416; HEK293 T-REx D2 cells, calcium flux agonist mode; activation, % at 2 µM; actives 0.53% (n = 340,000);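 active means activation over 3 SD above normal in the single-dose calcium agonist read, cut at about 30% in these data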; further: 0% is about no effect
#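 HEK293 Trex D2 cells, tetracycline-induced, o/n 30 C 5% CO2; no-wash Ca dye, RT 30–90 min; 10-cycle baseline, 23 nl cpd added, kinetic Ca read 180 s; agonist hits = positive Ca response.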
# D2 PAM-2: potentiates the human D2 dopamine receptor allosterically; P14416; DiscoveRx D2 beta-arrestin cells, luminescence, 90 min; 100% = 57 uM dopamine signal; potentiation, % (test concentration not listed); actives 0.23% (n = 360,000); AID 624464; in the data active means potentiation above about 50%; inconclusive means mostly about 30% to 49%
#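 PathHunter D2 cells, attached overnight at 37 deg C, received compound in DMSO plus dopamine at EC20 (50 nM final) for 90 min at 37 deg C. Beta-arrestin recruitment was read as luminescence after 1 h with detection reagent at ambient temperature.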
# Starred values were filed as active, the others as inactive; ? = inconclusive; · = no result given. Sampled rows, rich in hits. Any-hit rate of the full collection: about 2.4%.
SMILES,D2 PAM-1,D2 ag-1,D2 antag,D2 ag-2,D2 PAM-2
Oc1ccc[n+](/C=C\c2ccccc2)c1,14,0,38*,0,-10
OCC1(Cc2ccccc2)CCN(Cc2cnn(-c3ccccc3F)c2)CC1,-21,-2,31*,0,-18
CCC(C)(C)NC(=O)C(c1cccn1C)N(Cc1ccc(OC)cc1)C(=O)Cn1nnc2ccccc21 (stereo unspecified),9,-1,30*,1,-5
COc1ccc(NC(=O)c2ccc(-c3cccc(Cl)c3C)o2)cc1,-8,·,·,0,·
COc1ccccc1NC(=O)NCc1ccc2c(c1)OCO2,-11,·,33*,0,·
COc1cc(CC(=O)OCC(=O)NC(C)c2ccccc2)cc(OC)c1OC (stereo unspecified),·,1,·,·,15
O=C(c1ccc(F)cc1)C1CCN(Cc2cn[nH]c2-c2ccc(F)cc2)CC1,-25,-3,94*,1,-26
CN(Cc1ccccc1F)c1nc(-c2cccnc2)nc2ccccc12,·,-1,·,·,-20
CCOc1ccc2nc3cc(N=Nc4ccc(N)nc4N)ccc3c(N)c2c1,·,-3,·,·,-11
Cc1csc(=O)n1CCC(=O)OCC(=O)Nc1ccc(C(N)=O)cc1,-4,-5,-3,0,-1
O=C(CCn1c(=O)sc2ccccc21)NCc1ccco1,-17,-10,42*,0,-23
CN(C)c1cccc(F)c1C(=O)NC(=O)Nc1ccc(Cl)cc1,·,-4,·,·,-29
Fc1ccc(C2=NN(c3ccccc3)C(c3ccco3)C2)cc1 (stereo unspecified),18,-9,-35,-1,-4
O=C(COC(=O)Cc1ccc(Cl)c(Cl)c1)NCCc1ccccc1,·,0,·,·,0
C/C(=N\NC(=O)c1ccncc1)c1cccc(NC(=O)c2ccc(C(C)(C)C)cc2)c1,11,7,25,0,15
Cc1ccc(C(C)C)c(OCc2nc(-c3nonc3N)no2)c1,6,1,33*,-1,-6
Cc1cccc(/C(N)=N/OC(=O)N2c3ccccc3Sc3ccccc32)c1,7,?,-18,0,51*
CCOC(=O)C1=C(CC)Nc2ccccc2N=C1NC(=O)Nc1ccccc1OC,-26,-4,51*,-1,-17
CCCOc1ccccc1C(=O)N(Cc1cccc(Br)c1)C1CCS(=O)(=O)C1 (stereo unspecified),1,2,47*,1,3
Cc1nn(C(C)C(=O)NCCN2CCCCCC2)c(=O)c2nn(-c3ccccc3)c(C)c12 (stereo unspecified),-15,-9,5,1,-25
Cn1c(=O)c2c(nc(NCC3CCCO3)n2Cc2ccccc2)n(C)c1=O (stereo unspecified),40*,0,12,0,-12
COCC(=O)N/N=C/c1c(C)[nH]n(-c2ccccc2)c1=O,33*,-4,4,0,-10
O=C(NCc1ccccc1CN1CCCC1)c1ccc(Cl)c(S(=O)(=O)N2CCCC2)c1,-26,-2,33*,0,-32
CC(=O)N1CCc2[nH]c3ccc(C)cc3c2C1,4,-2,7,1,-7
COc1ccc(Cl)cc1NC(=O)CSc1nccn1Cc1ccco1,-8,·,·,-1,·
SMILES,D2 PAM-1,D2 ag-1,D2 antag,D2 ag-2,D2 PAM-2
CCCc1nnc(SCC(=O)N2CCCCC2C)n1CC1CCCO1 (stereo unspecified),37*,-3,·,·,-7
N=C(N)SCc1nc2ccccn2c1Br,-3,0,2,0,-22
COc1ccccc1-c1cc(C(=O)NCc2ccc(F)cc2)no1,-13,-2,74*,1,-23
COc1cccc(CNC(=O)Cc2ccc(NC(=O)N3CCCCc4ccccc43)cc2)c1OC,-6,·,·,1,·
Cc1cc(C)nc(/N=C(\N)Nc2ccc(OCc3ccccc3)cc2)n1,-13,-2,70*,63*,-5
O=C(Nc1sc2c(c1C(=O)O)CCC2)c1ccco1,5,1,4,0,-1
CCC(=O)N1CCc2cc(OC)c(OC)cc2C1COc1ccc(C(=O)OC)cc1 (stereo unspecified),40*,-2,-5,0,-2
